HepG2 viability – qHTS for Inhibitors of TGF-b: Cytotox Counterscreen; Potency, µM (top dose mostly 46.1 µM), for inactives: at the top dose activity change, negative = cytotoxicity, hits mostly cytotoxic; 410,000 tested, 0.76% active; HepG2 CAGA-GFP viability, ATP luminescence, 18 h; AID 588856, 2011; also: potency is read from the fitted curve at half-maximal effect
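CellTiter-Glo luminescence gave cytotoxicity after 18 hours at 37 degrees C. The cells were HepG2 CAGA-GFP in 1% FBS DMEM, stimulated with 500 pg/mL TGF-beta after compound addition. %Activity was normalised to no-cell wells (complete cell-killing) and DMSO (no toxicity), and curves were fitted and classified.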
ATXN viability – Viability Counterscreen for Primary qHTS for Inhibitors of ATXN expression | Potency, µM (top dose mostly 56.7 µM), actives largely listed as cytotoxic | 400,000 tested, 0.49% active | S2 cells (HEK-293 line with an ATXN2-luciferase reporter) viability, CellTiter-Fluor protease fluorescence, 24 h; also: potency is read from the fitted curve at half-maximal effect; nearly all actives have a fitted effect of over 40% in size
ATXN2 expr inh – Primary qHTS for Inhibitors of ATXN expression | HEK-293 ATXN2-luciferase reporter, luminescence, 24 h | Potency, µM (top dose mostly 57 µM), inactives show at the top dose activity change, negative = inhibition, hits mostly inhibitors | 360,000 tested, 0.72% active; also: potency is read from the fitted curve at half-maximal effect; % is scaled to controls: 0 for no effect and ±100 for the full control effect; nearly all actives have a fitted effect of over 55% in size
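ATXN2-luciferase reporter cells (luciferase flanked by upstream and downstream ATXN2 gene portions) were treated 24 h at 37 °C with compounds at up to 57 uM. SteadyGlo luminescence gave expression; GF-AFC fluorescence gave viability.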
TGFb SMAD3 inh – qHTS for Inhibitors of TGF-b; Potency, µM (titrated, usually from 46.1 µM), for inactives: top-dose activity, negative = inhibition, actives largely listed as inhibitors; HepG2 CAGA-GFP TGF-b/SMAD3 reporter, GFP fluorescence, 18 h; TGF-beta stimulated, 500 pg/mL final; 410,000 tested, 1.2% active; also: potency is read from the fitted curve at half-maximal effect; % is scaled to controls: 0 for no effect and ±100 for the full control effect; nearly all actives have a fitted effect of over 65% in size
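First, reporter cells (HEPG2 CAGA-GFP) rested 2 h at 37 degrees C. Next, compounds were pinned in and TGF-beta added to 500 pg/mL final. After 18 h, GFP was imaged per cell and summed per well.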
D3 antag – qHTS of D3 Dopamine Receptor Antagonist: qHTS | D(3) dopamine receptor (Homo sapiens), P35462 | max response, negative = inhibition, % | D3R cells, DiscoveRx beta-arrestin luminescence, antagonist mode; active compounds read low | 360,000 tested, 2.5% active; in the data active = max response below about -50%; inconclusive = no clear call, values can overlap the other calls; also: % is scaled to controls: 0 for no effect and ±100 for the full control effect
Target sequence (P35462 whole entry, looked up): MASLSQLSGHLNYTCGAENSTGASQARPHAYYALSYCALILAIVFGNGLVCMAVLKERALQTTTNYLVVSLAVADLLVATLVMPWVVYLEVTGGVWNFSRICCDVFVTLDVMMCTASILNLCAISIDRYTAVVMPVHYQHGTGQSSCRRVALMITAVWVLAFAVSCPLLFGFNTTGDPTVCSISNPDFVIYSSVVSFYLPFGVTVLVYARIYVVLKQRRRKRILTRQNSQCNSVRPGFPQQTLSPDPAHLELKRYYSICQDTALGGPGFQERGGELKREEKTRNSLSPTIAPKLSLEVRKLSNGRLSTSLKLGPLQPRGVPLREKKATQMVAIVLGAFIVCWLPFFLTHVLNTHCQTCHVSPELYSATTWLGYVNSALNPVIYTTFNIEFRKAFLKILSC
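Cells expressing the human receptor were seeded at 1500 cells/well, incubated overnight at 37 degrees C in 5% CO2, then exposed to library compounds with dopamine controls for 90 minutes at 37 degrees C before luminescent detection.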
DRD3 agonist – qHTS of D3 Dopamine Receptor Agonist: qHTS; 410,000 tested, 0.58% active; AID 652048, 2013; D(3) dopamine receptor (Homo sapiens), P35462; max activation, %; D3R DiscoveRx beta-arrestin cells, luminescence, 90 min; in the data active = max activation above about 30%; also: 0% is about no effect
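Agonist mode: compounds and dopamine controls were applied to plated cells for 90 min at 37 degrees C after an overnight attachment at 1500 cells/well. Luminescent read-out followed 30 - 60 minutes at room temperature with DiscoveRx detection reagent.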
* hit, by the source's call; i = inactive; ? = inconclusive; . = not tested or not shown. The list is not random: actives were taken first. Their share in the collection is about 4.7%. Unless noted, calls follow the shape of the dose curve; as a rule, active = well fitted curve in the direction sought with a large enough effect; inconclusive = small, poorly fitted or top-dose-only effect, or another doubt; inactive = no such curve, though single readings can be large; an effect the other way counts as inactive or inconclusive.

SMILES	HepG2 viability	ATXN viability	ATXN2 expr inh	TGFb SMAD3 inh	D3 antag	DRD3 agonist
NS(=O)(=O)c1ccc(NNC(=O)c2ccc(Br)o2)c([N+](=O)[O-])c1	7.7%	?	-18.8%	-0.1%	-64.9*	-16.8
COc1ccc(C(=O)N2CCN(Cc3ccc(OC)c(OC)c3)CC2)cc1	-2.1%	i	-2.8%	-0.6%	-3.3	-19.0
Cc1ccc(C(=O)Nc2ccc3c(c2)OCCO3)c(C)c1	-29.8%	i	5.01µM*	9.8%	0.9	6.4
O=C(CCCSc1nc2ccccc2[nH]1)N1CCN(c2ccccc2)CC1	-18.9%	i	1.7%	-15.4%	32.5	-0.6
CC1(C)OC(=O)C(=CNc2ccccn2)C(=O)O1	-4.1%	i	4.5%	1.9%	-0.6	17.7
Clc1ccc(C(Cn2ccnc2)OCc2ccc(Sc3ccccc3)cc2)c(Cl)c1 (configuration not stated)	.	i	?	.	.	.
Fc1ccc(Nc2nc(NCc3ccco3)c3ccccc3n2)cc1	17.8µM*	11.2µM*	.	?	-25.5	-14.6
Cc1ccccc1OCC(=O)N/N=C/c1ccc(N(C)C)cc1	0.4%	i	2.4%	3.7%	0.7	-5.0
CCOC(=O)c1c(NC(=O)c2ccc(S(=O)(=O)N3CCC(C)CC3)cc2)sc2c1CCN(CC)C2	-91.9%	.	-9.7%	49.1%	.	-2.5
CCS(=O)(=O)Nc1cc(-c2cn3ccc(C)cc3n2)ccc1C	-26.2%	?	10.0%	-11.7%	.	-16.8
CCC1(C2CCN(Cc3cccc4ccccc34)CC2)NC(=O)N(Cc2ccc3c(c2)OCO3)C1=O (configuration not stated)	.	i	.	.	.	.
c1ccc(-c2nc3cc4ccccc4cc3[nH]2)nc1	8.91µM*	i	-21.6%	-29.6%	8.8	1.0
O=C(/C=C/Sc1ccc(C(F)(F)F)cn1)c1ccccc1	-24.2%	i	.	?	-68.9*	-15.6
COCCc1nn2c(=O)cc(COC(=O)COc3ccccc3C)nc2s1	0.2%	i	5.0%	-2.4%	.	-7.6
CC(=O)Nc1ccc(SC[C@H](Cc2ccccc2)N2CC[C@@H](N)CCC2=O)cc1	-10.7%	.	.	15.6%	.	.
Cc1csc2nc(-c3cccc(NC(=O)c4ccc(S(N)(=O)=O)cc4)c3)cn12	-15.5%	i	0.5%	-0.1%	.	-11.7
CCN(Cc1ccccc1)S(=O)(=O)c1ccc(C(=O)N(CCCN(C)C)c2nc3cc4c(cc3s2)OCCO4)cc1	-92.6%	?	?	?	?	1.4
CCCCC(O)c1ccccc1 (configuration not stated)	.	.	.	.	.	0.5
Oc1ccc(/C=N/Nc2ccnc3cc(Cl)ccc23)c(O)c1O	-1.0%	i	2.6%	0.0%	-5.5	15.7
N#CC1(c2ccc(NC(=O)c3cccnc3NCc3ccncc3)cc2)CCCC1	.	.	40.6%	.	.	.
COc1ccc2c(c1)CO[C@]21O[C@H](CCO)C[C@H](O)[C@H]1O	-14.9%	i	7.5%	-5.7%	-69.4*	-12.1
Cc1ccc2c(c1)-c1c(cnn1CC(=O)N1CCN(c3ccccc3F)CC1)CO2	-9.0%	i	7.7%	-52.9%	.	3.3
Cn1sccc1=O	-8.4%	i	1.9%	-21.6%	-71.0*	-16.7
Cn1c(N=Nc2ccccc2)nc2ccccc21	7.08µM*	i	7.1%	-6.8%	-7.0	-5.2
O=C(O)/C=C(\CC(=O)O)C(=O)O	.	i	-11.3%	.	.	-0.1
SMILES	HepG2 viability	ATXN viability	ATXN2 expr inh	TGFb SMAD3 inh	D3 antag	DRD3 agonist
CC1CCN(c2c(NCC3CCC(C(=O)NCc4ccccc4)CC3)c(=O)c2=O)CC1 (configuration not stated)	2.2%	i	-0.8%	1.7%	-61.1*	0.6
Cc1ccccc1NS(=O)(=O)c1ccc2[nH]cc(C(=O)NCCc3ccccc3)c(=O)c2c1	-42.2%	.	.	20µM*	.	-4.8
c1ccc2c(OCCCN3CCCCCC3)cccc2c1	-21.6%	?	.	2.9%	-60.2*	-16.3
CC1(C)NC(=O)N(CC(O)COc2cc3ccccc3cc2C(=O)N2CCCCC2)C1=O (configuration not stated)	9.3%	i	4.0%	2.1%	2.9	-5.1
CN(C)c1c([N+](=O)[O-])cc2[nH]c(=O)[nH]c2c1[N+](=O)[O-]	-20.4%	i	6.4%	-2.4%	-69.3*	-15.7
CCCCNC(=S)NCCN1CCCCC1	-0.3%	i	-38.4%	-6.4%	-72.1*	-3.3
C#CCNC(=O)C1=C[C@@H](c2ccc(C(F)(F)F)cc2)C[C@@H](OCCCCO)O1	-12.2%	i	3.9%	-10.1%	-51.6*	-2.0
O=C(Cn1cc(S(=O)(=O)c2ccccc2)c(=O)c2cc(Cl)ccc21)Nc1ccc2c(c1)OCO2	-8.7%	i	8.8%	-10.9%	.	-1.1
CN1CCN(C(=O)c2cc3nc(-c4ccc(F)cc4)cc(C(F)(F)F)n3n2)CC1	27.5%	i	-14.5%	18.6%	-52.2*	0.9
CC(C)C(=O)OCC(=O)[C@@]12O[C@H](C3CCCCC3)O[C@@H]1C[C@H]1[C@@H]3CCC4=CC(=O)C=C[C@]4(C)[C@H]3[C@@H](O)C[C@@]12C	.	.	.	.	.	5.5
O=Cc1ccc(O)c2ncccc12	4.47µM*	.	3.55µM*	3.98µM*	-83.4*	-24.5
O=C(c1ccc(COc2ccc(Cl)cc2)o1)N1N=C(C(F)F)CC1(O)C(F)F (configuration not stated)	-84.6%	i	-12.7%	22.4µM*	6.2	5.4
CCOC(=O)C1=C(C)OC(=Cc2ccccc2)C1=O	0.5%	i	.	-4.9%	28.8	13.3
CCCn1cnc2c(c1=O)c1nc3ccccc3nc1n2CCc1ccccc1	2.0%	i	-4.7%	1.0%	-53.0*	18.7
COc1cc(C(=O)n2nc(-c3ccco3)nc2NCc2ccc(Cl)cc2)cc(OC)c1OC	13.8%	i	18.1%	15.1%	.	7.5
O=S(=O)(c1ccccc1F)N1CCN(Cc2cc3c(cc2O)OCO3)CC1	3.98µM*	i	.	-27.2%	-1.5	2.2

Screens deposited in PubChem by National Center for Advancing Translational Sciences (NCATS).
